Measurements as given in PubChem BioAssay (NCI).
The panel holds about 83,000 compounds, 20% with a hit somewhere; the sample as a whole holds those more often.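 The test compound was applied at a single concentration to cells in 96-well plates for 48 hours, and percent growth was recorded.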 Calls of active or inactive are those of the source. How the source made its calls: active means growth percent below 10; inactive means the rest.

These molecules were tested on HCT-15 colon (assay: NCI-60 one-dose screen, 48 h (100 = growth as untreated, 0 = no growth, -100 = all killed)). Details: 10 µM unless noted.

Row | Compound | growth
1 | CNc1cc(C(=O)O)nc(NC)n1 | 96.4% (inactive)
2 | Brc1ccc2c(c1)CN(C1CCCCC1)CO2 | 104% (inactive)
3 | CCN=C1C=CC(=C(c2ccc(N(CC)CC)cc2)c2ccc(N(CC)CC)cc2)c2ccccc21 | -70.9% (active)
4 | O=C(CSc1nc2ccc([N+](=O)[O-])cc2[nH]1)Nc1ccc(F)c(Cl)c1 | 18.5% (inactive)
5 | COc1ccc(-c2ccc(NNC(=O)c3ccc(F)cc3)nn2)cc1OC | 64.1% (inactive)
6 | CCOC(CNC(=O)c1cccc([N+](=O)[O-])c1)OCC | 99.7% (inactive)
7 | CN(C)C(=S)Sc1ccc([N+](=O)[O-])cc1[N+](=O)[O-] | 5.29% (active)
8 | CCN(CC)CC(C)Nc1ccc(C)c2sc3ccccc3c(=O)c12 (stereo not drawn) | 32.5% (inactive)
9 | CN(C)Cc1ccc[nH]1 | 102% (inactive)
10 | CNC(=O)c1cc(Oc2cccc3nc(NC(=O)Nc4cc(C(F)(F)F)cc(C(F)(F)F)c4)ccc23)ccn1 | 71.1% (inactive)
11 | CC1=CC[C@@H]2C(C)(C)[C@@H](O)CC[C@@]2(C)[C@@H]1COc1ccc2ccc(=O)oc2c1 | 29.4% (inactive)
12 | CC(=O)CC(=O)SC1=NCCS1 | 100% (inactive)
13 | CSc1cccc([N+](=O)[O-])c1 | 100% (inactive)
14 | O=C1/C(=C\c2cccn2Cc2ccccc2)c2ccccc2N1c1c(Cl)cccc1Cl | 4.9% (active)
15 | COc1ncnc2c(-c3ccccc3)cn(COCc3ccccc3)c12 | 42.6% (inactive)
16 | C=C(C)[C@@H]1CC[C@]2(C(=O)NCCCN)CC[C@]3(C)[C@H](CC[C@@H]4[C@@]5(C)CC[C@H](O)C(C)(C)[C@@H]5CC[C@]43C)[C@@H]12 | -22.1% [100 µM] (active)
17 | COc1ccc(/C=C/C=C\C(=O)c2ccc(-n3ccnc3)cc2)cc1 | 91.3% (inactive)
18 | Cc1ccccc1-n1nnc(C(=O)Nc2nc3ccc(F)cc3s2)c1C | 61.1% (inactive)
19 | O=C(N/N=C/c1ccc([N+](=O)[O-])cc1)c1ccc(Br)o1 | 94.5% (inactive)

Row | Compound | growth
20 | Cc1nc(-c2ccccc2)sc1CC#N | 102% (inactive)
21 | O=S(=O)(/N=c1/n(-c2ccccc2)nc2n1CCN2C1=NCCN1)c1ccc(-c2ccccc2)cc1 | 99.4% (inactive)
22 | Nc1ccc2c(c1)Cc1cc(NC(=O)C(F)(F)F)ccc1-2 | 96.4% (inactive)
23 | O=C(Nc1ccc(C(=O)/C=C/c2ccc(N3CCOCC3)cc2)cc1)Nc1ccc([N+](=O)[O-])cc1 | 92.9% (inactive)
24 | C=CCc1nc2ccccc2s1 | 94.3% (inactive)
25 | O=C(Nc1cc(F)cc2cccnc12)c1cnc(N2CCNCC2)cn1 | 40.5% (inactive)
26 | C[n+]1c2ccccc2nc2c(N)cc(N)cc21 | 110% (inactive)
27 | CCOC(=O)CCC[P+](c1ccccc1)(c1ccccc1)c1ccccc1 | 102% (inactive)
28 | COc1ccc2nc3ccccc3c(NCCNCCO)c2c1 | 19.6% (inactive)
29 | c1nc(N2CCOCC2)c2[nH]ccc2n1 | 105% (inactive)
30 | Oc1c(CNCCNCc2cc(Cl)cc(Cc3ccccc3)c2O)cc(Cl)cc1Cc1ccccc1 | 25.7% (inactive)
31 | COc1cc(Cl)cc(-c2nn(C(=O)NS(=O)(=O)c3ccccc3)cc2-c2ccncc2)c1 | 111% (inactive)
32 | COc1cccc(-c2[nH]c(=S)ncc2C(=O)c2ccccc2)c1 | 50.8% (inactive)
33 | CC(C)(C)c1cc(C(=O)Nc2ccccc2C(=O)NCCN)cc(C(C)(C)C)c1 | -56.7% (active)
34 | N=C(N)c1ccc(-c2ccc(-c3ccc(-c4cccs4)s3)s2)cc1F | 84.5% (inactive)
35 | Cc1c(Cn2cc(COc3ccc(Br)cc3)nn2)c(C)c(Cn2cc(COc3ccc(Br)cc3)nn2)c(C)c1Cn1cc(COc2ccc(Br)cc2)nn1 | 104% (inactive)
36 | CCc1ccc(-c2ccc(COc3ccc(CC4SC(=O)NC4=O)cc3)cc2)cc1 (stereo not drawn) | 56.4% (inactive)
37 | Cc1ccc(N)c(O)c1 | 83.8% (inactive)
38 | CCCCN(CCCC)CC(O)c1ccc(OCc2ccccc2)c2ccccc12 (stereo not drawn) | 69.7% (inactive)
